The whole screen tested about 360,000 compounds, of which about 25,000 (6.9%) were called active. Entries that show only a call come without a potency. Another 9% or so got no clear call; they are omitted. Calls follow the shape of the dose curve; as a rule, active = well fitted inhibition curve with a large enough effect; inconclusive = small, poorly fitted or top-dose-only effect; inactive = flat fitted curve, though single readings scatter. Many of the other results were omitted from the sample, so actives are more common in it than they were.

These results are taken from PubChem BioAssay AID588342 (National Center for Advancing Translational Sciences (NCATS), 2011).
Potency is read from the fitted curve at half-maximal effect.

Chain of Luciferin 4-monooxygenase (Photinus pyralis) (P08659 whole entry, looked up): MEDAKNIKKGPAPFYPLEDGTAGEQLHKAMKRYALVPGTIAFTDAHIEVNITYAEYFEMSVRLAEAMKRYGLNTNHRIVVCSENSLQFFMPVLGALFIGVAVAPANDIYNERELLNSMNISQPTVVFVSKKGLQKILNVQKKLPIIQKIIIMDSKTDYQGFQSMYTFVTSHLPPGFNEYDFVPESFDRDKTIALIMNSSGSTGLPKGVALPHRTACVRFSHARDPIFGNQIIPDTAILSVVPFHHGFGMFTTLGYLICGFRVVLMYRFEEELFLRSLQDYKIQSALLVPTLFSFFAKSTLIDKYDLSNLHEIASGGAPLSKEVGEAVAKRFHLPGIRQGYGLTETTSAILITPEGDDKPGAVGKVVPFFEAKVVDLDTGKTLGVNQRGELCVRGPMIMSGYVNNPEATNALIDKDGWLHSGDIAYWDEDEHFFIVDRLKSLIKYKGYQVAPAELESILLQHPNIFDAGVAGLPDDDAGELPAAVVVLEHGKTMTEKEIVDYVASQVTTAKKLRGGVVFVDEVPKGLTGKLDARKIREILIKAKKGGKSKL

In this test the target is Luciferin 4-monooxygenase (Photinus pyralis) (UniProt P08659). As to the kind of experiment: qHTS profiling assay for firefly luciferase inhibitor/activator using purifed enzyme and Km concentrations of substrates (counterscreen for miR-21 project). Also: nearly all actives have a fitted effect of over 55% in size. The conditions noted are these: purified FLuc, luminescence inhibition; series mostly up to 57.5 µM. In a few lines:
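Purified P. pyralis luciferase, 10 nM final, with Km-level 10 uM D-luciferin and 10 uM ATP in 50 mM Tris acetate pH 7.5, 10 mM Mg acetate, 0.01% Tween-20, 0.05% BSA; 6-point qHTS titration about 60 µM downward; luminescence read.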
As to `COc1ccc(N2CCN(C(=O)/C(C#N)=C/c3ccccc3)CC2)cc1`, the Potency result was “inactive”.

On to `CCC(=O)c1ccc(OCC(=O)Nc2ccc(N3CCCCC3)cc2)cc1`, for which the Potency result is “inactive”.

Take `CCOc1cccc2cc(C(=O)OCC(=O)Nc3c(C)cccc3CC)c(=O)oc12`: the Potency is 15.1 µM (active).

Take `Cc1cccc(Cc2c(C)nc3nc(SCc4ccccc4Cl)nn3c2C)c1`: the Potency result was “inactive”.

As for `CC(=O)N/N=C(\C)c1ccc(Br)cc1Br`, the Potency result is “inactive”.

On to `O=S(=O)(NCCS(=O)(=O)N1CCN(c2ccccc2)CC1)c1ccc(Cl)cc1`, for which the Potency entry was “inactive”.

For `CCCN=C1NC(=O)C(CC(=O)NCCc2ccc(OC)c(OC)c2)S1` (stereo not drawn), the Potency entry is “inactive”.

Take `N#C/C(=C\c1ccccc1F)c1nc2ccccc2c(=O)[nH]1`: the Potency entry is “inactive”.

Take `COc1ccc(C(=O)NC2CC(C)(C)Cc3c2cnn3-c2ccccc2)c(OC)c1` (stereo not drawn): the Potency entry is “inactive”.

As for `Cc1c(NC(=O)c2cc(-c3ccc(Br)cc3)on2)c(=O)n(-c2ccccc2)n1C`, the Potency entry was “inactive”.

Regarding `CCc1ccccc1NC1c2ccccc2C(=O)N1c1cccnc1` (stereo not drawn), the Potency result is “inactive”.

In the case of `Cc1cc2cc3c(N)[nH]nc3nc2cc1C`, the Potency was 4.78 µM (active).

Regarding `COc1ccc(C(=O)COC(=O)COc2ccc(C)c(C)c2)cc1`, the Potency entry is “inactive”.

For the molecule `CC(C)Cc1nnc(NC(=O)CCNC(=O)c2ccccc2Cl)s1`, the Potency entry was “inactive”.

As for `Cc1ccc(Nc2nc(-c3ccc(O)cc3O)cs2)nc1`, the Potency was 2.39 µM (active).

On to `CC(C)Sc1ncnc2c1cnn2-c1ccccc1`, for which the Potency is 1.51 µM (active).

`CCC1(CC)NC(=O)N(Cc2nc3ccccc3s2)C1=O`: the Potency entry was “inactive”.

`COc1ccc(Cl)cc1N(C)C(=O)c1cc2c(=O)oc3ccc(C)cc3c2s1`: the Potency result is “inactive”.

Take `CC(=O)c1ccc(NC(=O)CSc2nc(-c3ccccc3F)nc3c2c(=O)n(C)c(=O)n3C)cc1`: the Potency entry was “inactive”.

`O=c1c(-c2ccccc2)coc2cc(O)ccc12`: the Potency was 15.1 µM (active).

`Cc1nnc2n1N=C(c1ccc3c(c1)NC(=O)CO3)CS2`: the Potency result is “inactive”.

`O=S(=O)(Cc1nnnn1-c1ccc(Br)cc1)c1ccc(F)cc1`: the Potency entry is “inactive”.

For `COc1ccc(NS(=O)(=O)c2cccc3nsnc23)cc1Cl`, the Potency entry was “inactive”.

In the case of `Nc1nc(COC(=O)CCC(=O)c2ccc(Cl)cc2)nc(Nc2ccccc2)n1`, the Potency entry is “inactive”.

On to `CSc1ccc(/C=N\NC(=O)CC(=O)NC(C)C)cc1`, for which the Potency entry is “inactive”.

Regarding `Cc1ccccc1NC(=O)CN1C(=O)C(C)(C)c2ccccc21`, the Potency result is “inactive”.

For `CC(OC(=O)c1ccccc1NCCO)C(=O)Nc1ccnn1C(C)C` (stereo not drawn), the Potency result was “inactive”.

As for `O=C(CN1CCN(Cc2ccc(Cl)cc2)C1=O)NCc1ccc(F)cc1`, the Potency entry was “inactive”.

As to `Cc1cc(Cl)ccc1OCCCC(=O)NCc1ccncc1`, the Potency result was “inactive”.

In the case of `COc1ccccc1OCc1nc2ccccc2s1`, the Potency was 0.601 µM (active).

On to `Brc1ccccc1C1N=C(c2ccccc2)NO1` (stereo not drawn), for which the Potency was 19 µM (active).

For the molecule `CCn1cc2nc(SCc3ccccc3Cl)n(CCc3ccccc3)c(=O)c2n1`, the Potency entry is “inactive”.

Turning to `COc1cccc2cc(C(=O)N3CCN(C(=O)c4ccccc4)CC3)c(=O)oc12`, the Potency result is “inactive”.

`Cc1cc(C)cc(-n2ccnc2SCC(=O)Nc2nc3ccccc3s2)c1`: the Potency result is “inactive”.

On to `Cn1c(SCC(=O)N/N=C/c2ccc(O)c(O)c2)nc2ccccc21`, for which the Potency entry is “inactive”.

Turning to `Cc1ccccc1Nc1nc(N)nc(COC(=O)CCC(=O)c2ccc(F)cc2)n1`, the Potency result was “inactive”.

For the molecule `O=C(NNC(=O)c1ccc(-n2cncn2)c([N+](=O)[O-])c1)c1ccccc1`, the Potency result was “inactive”.

As for `Cc1cc(C)n2nc(CNS(=O)(=O)c3c(F)c(F)c(F)c(F)c3F)nc2n1`, the Potency result is “inactive”.

In the case of `CCOc1ccc(C2CC(=O)c3c([nH]c(C(=O)OCc4ccccc4)c3C)C2)cc1` (stereo not drawn), the Potency result is “inactive”.

`CCOc1ccccc1N(C)C(=O)c1cc2c(s1)-c1ccccc1OC2`: the Potency result was “inactive”.

Turning to `Cc1cccc(-n2ccnc2SCC(=O)Nc2cccc3ccccc23)c1C`, the Potency entry was “inactive”.

Take `COc1ccc(N2CCN(S(=O)(=O)c3ccc4c(c3)N(C(C)=O)CCO4)CC2)cc1`: the Potency entry is “inactive”.

For the molecule `COc1ccccc1-c1sc2ccccc2c1-c1ccc(C(C)=O)cc1`, the Potency is 15.1 µM (active).

Turning to `Cc1ccc(C(=O)COC(=O)C(Cc2c[nH]c3ccccc23)NC(=O)c2ccc(Br)cc2)cc1` (stereo not drawn), the Potency entry was “inactive”.

For `CCc1nnc(NC(=O)C2CCN(C(=O)c3ccccc3C)CC2)s1`, the Potency result is “inactive”.

Take `COc1cc(Cl)c(C)cc1Nc1nnc(-n2nc(C)cc2C)c2ccccc12`: the Potency entry is “inactive”.

Take `Nc1c(N(Cc2ccco2)C(=O)c2cccc(F)c2)c(=O)[nH]c(=O)n1Cc1ccccc1`: the Potency entry is “inactive”.

On to `COc1cccc2c1cc1c(=O)n(CC(=O)N3CCN(c4cccc(Cl)c4)CC3)nc(C)n12`, for which the Potency result is “inactive”.

Take `CC(C)(C)c1ccc(C(=O)NCCC(=O)NCc2ccco2)cc1`: the Potency entry is “inactive”.

As for `O=[N+]([O-])/C=C/c1ccc2c(ccn2Cc2ccccc2)c1`, the Potency was 13.5 µM (active).

For the molecule `CC(=O)c1ccc(OCCCC(=O)Nc2ccc(C)c(S(=O)(=O)N3CCOCC3)c2)cc1`, the Potency entry was “inactive”.

For the molecule `CCC(=O)N1CCc2cc(Br)cc(S(=O)(=O)Nc3ccc(C)cc3C)c21`, the Potency result is “inactive”.

With `Cc1ccccc1Nc1nc(-c2cccnc2)cs1`, the Potency was 6.01 µM (active).

For the molecule `CCOc1ccc(CCNC(=O)Cn2nc(CC)n3c(cc4sc(CC)cc43)c2=O)cc1OCC`, the Potency result was “inactive”.

On to `Cc1ccc(-c2nnc(SCC(=O)N/N=C/c3cccs3)n2-c2ccc(C)cc2)cc1`, for which the Potency entry is “inactive”.

For `COc1ccc(NS(=O)(=O)c2ccc(NC(=O)c3ccc(N(C)S(C)(=O)=O)cc3)cc2)cc1`, the Potency entry was “inactive”.

On to `COC(=O)c1ccc(NC(=O)C(C)N2C(=O)c3ccccc3C2=O)cc1` (stereo not drawn), for which the Potency result is “inactive”.

As to `Cc1cccc(NC(=O)C2CCCN2S(=O)(=O)c2cccc3nsnc23)c1C` (stereo not drawn), the Potency result was “inactive”.

With `CCCCN1CC(c2nc3ccccc3n2CCCCOc2ccc(C)cc2C)CC1=O` (stereo not drawn), the Potency entry was “inactive”.

As to `COc1ccc(Nc2ncc(F)c(N3CCOCC3)n2)cc1`, the Potency is 2.39 µM (active).

Take `CCn1c(C(=O)Nc2cc(Cl)ccc2C)cc2sc(Cl)cc21`: the Potency entry was “inactive”.

`CCCOc1ccc(N/C=C/C(=O)C(C)(C)C)cc1`: the Potency was 10.7 µM (active).

Turning to `COc1ccc(S(=O)(=O)NCCCCOc2ccc(Cl)cc2)cc1`, the Potency entry was “inactive”.

Turning to `CN(Cc1ccccc1)c1ccc(-c2nc(-c3ccccc3)no2)cc1[N+](=O)[O-]`, the Potency entry is “inactive”.

In the case of `CCN(C(=O)c1sc2cc(OC)ccc2c1Cl)c1ccccc1`, the Potency result is “inactive”.

For the molecule `CC(C)n1ncc2c(C(=O)NCc3ccccc3CN(C)C)cc(C3CC3)nc21`, the Potency result is “inactive”.

As for `Cc1ccc(S(=O)(=O)c2ccc(Cl)cc2)cc1S(=O)(=O)NC(C(=O)O)C(C)C` (stereo not drawn), the Potency result was “inactive”.

With `COc1cc(/C=N\NC(=O)C2C(=O)NCC2c2ccccc2)cc(OC)c1O` (stereo not drawn), the Potency result was “inactive”.

As to `Cc1cccn2c(=O)c3cc(C(=O)NC(C)c4ccccc4)c(=N)n(CCCO)c3nc12` (stereo not drawn), the Potency result was “inactive”.

As to `COc1cccc(Nc2nnc(SCC(=O)N3CC(C)OC(C)C3)s2)c1` (stereo not drawn), the Potency is 21.3 µM (active).

On to `CCOC(=O)c1cnc(SCC(=O)Nc2cccc(OC)c2)nc1N`, for which the Potency result was “inactive”.

Turning to `CC(=O)Nc1ccc(Oc2ccc3c(c2)C(=O)NC3=O)cc1`, the Potency entry was “inactive”.

Regarding `Cc1ccc(S(=O)(=O)N2CCc3cc(C(=O)Nc4ccc(Cl)cc4C)ccc32)cc1`, the Potency result was “inactive”.

With `COc1cccc(-c2n[nH]c3c2C(c2cccc(O)c2)N(C)C3=O)c1` (stereo not drawn), the Potency result is “inactive”.

As to `Cc1sc2ncnc(Sc3nc4ccccc4s3)c2c1C`, the Potency result was “inactive”.

As to `COCCNc1nnc(SCC(=O)NNC(=O)c2ccco2)s1`, the Potency result is “inactive”.

Regarding `O=C(Nc1cn(-c2ccccc2)nc1-c1ccccc1)c1ccccc1`, the Potency is 15.1 µM (active).

With `CCOC(=O)c1cnc(SCc2nc(N)nc(Nc3ccc(OC)cc3)n2)nc1N`, the Potency is 19 µM (active).

Take `O=C1c2cccnc2C(Nc2ccc(S(=O)(=O)N3CCCCCC3)cc2)N1Cc1ccccc1` (stereo not drawn): the Potency result is “inactive”.

In the case of `CCC(=O)Nc1ccccc1-c1nc2ccccc2n(CC(=O)Nc2ccc(C)c(C)c2)c1=O`, the Potency result is “inactive”.

Turning to `O=C(CCc1ccccc1)NCc1ccc2c(c1)CCN2C(=O)c1ccccc1`, the Potency entry was “inactive”.

Consider `CCc1cccc(NC(=O)COC(=O)c2cc(=O)c3ccccc3o2)c1`, for which the Potency result is “inactive”.

On to `O=C(NCCC1=CCCCC1)c1ccc(-n2cncn2)cc1`, for which the Potency was 15.1 µM (active).

`CCOC(=O)c1cc(C)sc1NC(=O)C1CCC1`: the Potency entry is “inactive”.

`COCCNc1ncnc2c1c(-c1ccccc1)cn2-c1ccc(C)c(Cl)c1`: the Potency result is “inactive”.

On to `CC1=C(C(=O)Nc2ccccc2)C(c2ccc(C)cc2)n2nc(SCc3ccccc3C)nc2N1` (stereo not drawn), for which the Potency entry is “inactive”.

Regarding `COc1ccc(C(=O)NNS(=O)(=O)c2ccc(C)cc2)cc1`, the Potency result is “inactive”.

Turning to `Cc1ccc(-n2c(=O)c3cccnc3n2CC(=O)Nc2ccccc2C(F)(F)F)cc1C`, the Potency result was “inactive”.

Regarding `Cc1cccc(-n2ccnc2SCC(=O)Nc2cc(C(F)(F)F)ccc2Cl)c1`, the Potency entry was “inactive”.

Turning to `O=C1C=C(NCCNc2c(F)c(F)c(CO)c(F)c2F)CCC1`, the Potency entry is “inactive”.

On to `O=C(/C=C/c1ccccc1)N1CCN(Cc2cc(=O)n3nc(-c4ccccc4F)sc3n2)CC1`, for which the Potency result was “inactive”.

Take `C/C(=N\Nc1nc(Nc2ccccc2)nc(N2CCOCC2)n1)c1cccs1`: the Potency is 19 µM (active).

With `CC1CCN(C(=O)Cn2c(=O)n(-c3ccc(Cl)cc3)c(=O)c3c4c(sc32)CCC4)CC1`, the Potency entry is “inactive”.

Turning to `COc1ccc(S(=O)(=O)N2CCCCC2)cc1C(=O)NC1CCS(=O)(=O)C1` (stereo not drawn), the Potency entry was “inactive”.

As for `COc1ccc(NC(=O)CN(C)C(=O)c2n[nH]c3ccccc23)cc1`, the Potency is 23.9 µM (active).

Turning to `COc1ccccc1-c1noc(CSc2nc(C)cc(=O)[nH]2)n1`, the Potency result is “inactive”.

Regarding `CCc1ccc(C2N3CC4([N+](=O)[O-])CN2CC([N+](=O)[O-])(C3)C4(C)C)cc1` (stereo not drawn), the Potency result was “inactive”.

In the case of `COC(=O)CCC(=O)N1CCCC(CO)(Cc2ccccc2)C1` (stereo not drawn), the Potency was 15.1 µM (active).

As to `O=C(Cn1c(=O)n(-c2ccc(F)cc2)c(=O)c2sccc21)Nc1cccc(C(F)(F)F)c1`, the Potency entry was “inactive”.

Take `CCCCCn1c(=O)[nH]c2cc(C(=O)Nc3ccc(F)cc3)ccc2c1=O`: the Potency entry is “inactive”.

On to `COc1ccccc1CNC(=O)CCCN1C(=O)NC2(CCCC2)C1=O`, for which the Potency result is “inactive”.

On to `COc1ccccc1-c1oc2ccccc2c1C#CCCCCO`, for which the Potency entry was “inactive”.

For `COC(=O)c1sc(-c2ccc(C(C)(C)C)cc2)cc1NC(=O)/C=C/C(=O)O`, the Potency was 1.51 µM (active).
